Here are results for 57 sequences from the supplement of paper PMC11417369.

Whole data set: some 25,000 sequences, median “ln(normalized median fluorescence intensity)” near 7.1, cut for the highest 2% near 10. The list comes from a sample in which the highest values are over-represented; it also holds similar and randomly drawn sequences.

The test has as its system PfSIP2 AP2 domain 1 (GST-tagged). In words: gcPBM binding intensity (ln(normalized median fluorescence intensity)); higher = stronger DNA binding. In short, it runs like this:
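Plasmodium falciparum DNA-binding domains carrying a GST tag were expressed in E. coli and applied for 1 h, at about 25 μg on average, to an Agilent 4 × 180k array. The array held primer-extended double-stranded 36-bp intergenic genomic probes together with negative controls, and binding took place in 1× PBS with 1% milk, 0.2 mg/ml BSA, 0.5% salmon testes DNA and 0.03% Triton X-100. An Alexa488 anti-GST antibody detected bound protein, and the array was scanned at 488 nm. Binding intensity is taken as the highest Masliner-normalised natural-log median intensity across replicate spots of either probe orientation.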
With “GGAAAATTATCAATAGCATGCAAAATGTGAATATTA [TGCATGCA_site901]”, the “gcPBM binding intensity (ln)” value came out at 6.83.
The result for “ATTTGTTCATTTGGTTGTACATAATTTATTTTTATA [XGTACX_site785]” reads 7.26; that for “AATAAATAAATATATATATATATATAATATCATAAA [CACACA_negctrl_site337]”, 7.29; that for “ATTTATTTATACAAAGTGCAATATTTTGTTAAAGTC [GTGCAC_site9618]”, 7.89.
The figure for “AAAATAAAAATAAAAGCACACATAAATATATATATA [CACACA_site8409]” is 8.73; for “AATATTGCACCATTTTGTACATAATATATTCAAATA [XGTACX_site475]” it is 10.7; for “TAATGATAAATACATACACACAAAAAATAATATATA [CACACA_site2576]” it is 6.85.
Take “TATGTATTAATGAGAACATGCAAAATAATAAACAAT [TGCATGCA_site362]”: the “gcPBM binding intensity (ln)” value worked out at 7.24.
The result for “AAATTTATTTCTGTGTGTCCACAAAAAAAAATCTTT [XGTACX_site691]” reads 6.91; that for “TTGTTTATCAACAGCACACACAACAACAACAACAAC [CACACA_site458]”, 7.25.
The figure for “ATTTATATATATGTATGTACGTATGTGTGTATATGT [XGTACX_site7587]” is 7.73; for “ATACATATTAACAAGGTGCAAATGGATTTCATAAAA [GTGCAC_site9775]” it is 10.7; for TATATGTATGTTTGTGTGCACACATAAATATTATAT it is 8.48.
The result for GATAATCAGAATGGGGTGCAAAGAAAAAAAAAAAAA reads 11.3; that for TTATTTATTTATATAGTGCAATAAACACATAAATAG, 8; that for “TTTTTATTTTTTCAGTGTACATTTAAATTATCTTAT [XGTACX_site3905]”, 6.98.
As to “ATATAAGTACGGCATGCATGCACATTTTTTTATTCC [TGCATGCA_site101]”, the “gcPBM binding intensity (ln)” value was determined as 7.09.
The result for “ATATATATATATATTGCACACATATAAATATATATA [CACACA_site8167]” reads 9.22.
The result for TTAAAAGTAAGCAAAGTGCATATAACAAAAGTAAAG reads 8.19; that for “AATATTTATGGGTGCACACAAACATACATATATATA [CACACA_site3395]”, 11.8; that for “TATTCAAAAATATAAACAATGAAACAGTATAATATG [CACACA_negctrl_site1482]”, 7.09.
The figure for “TTTTTATTAATAGATATAAATATATAATATGAATGT [TGCATGCA_negctrl_site309]” is 7.04; for “ATTAAAAATATAGTCACACATACACCCATATATATT [CACACA_site5394]” it is 6.92.
Take “AAAGAATTTGCATATACACACAAAAAAATAAATACA [CACACA_site4373]”: the “gcPBM binding intensity (ln)” value came to 7.03.
For “TAGAATGTATGTAGTGCACACCTCTATAATATATTA [CACACA_site1873]”, the “gcPBM binding intensity (ln)” value worked out at 10.7.
As for “AGTCATATAAATAGTAGTACTGTGTGTGAAGAAAAA [XGTACX_site5056]”, the “gcPBM binding intensity (ln)” value is 7.42.
The figure for “TATTAAATATATATTACATGCAAAAAAAAAAAACAA [TGCATGCA_site705]” is 7.13; for “ATAAAAATTGATTATACACACGCGCACCCACAACAA [CACACA_site3536]” it is 11.2; for “TGCTTATATATACGTGCACACATATATATAAGATAT [CACACA_site8516]” it is 9.74.
The figure for “TTGTTCATATTTTTTATTGTGTTAATATTTATAAAA [GTGCAC_negctrl_site423]” is 7.28.
Turning to “TTTTATATTCCACAAAAAATTATATAATAATAGAAC [CACACA_negctrl_site1741]”, the “gcPBM binding intensity (ln)” value worked out at 7.26.
“ATTATCCATCAAAAGGTGCAAATTTTTAATTATAAA [GTGCAC_site9932]”: the “gcPBM binding intensity (ln)” value stood at 11.1.
The figure for “GCTGAAAGGATAAAGGTGCATATTTTTTAAAAAATT [GTGCAC_site9487]” is 11.2; for “TACTATCTATACAATACACACAAAAAAAAAAAAATA [CACACA_site3981]” it is 6.95.
The figure for “ATTTTTTATATTTAGTGTACATGTTTTAATTTATAA [XGTACX_site7512]” is 7.29; for “TATGTATAAATATATGCACACATATATATATTTATA [CACACA_site9150]” it is 7.18; for “TATGCACCCAGACACACACACACAACTAAAAAATAA [CACACA_site2567]” it is 10.7.
The figure for “ATAAAAATTGATTATACACACGCGCCCAGACAACAA [CACACA_site5870]” is 7.24; for “TAAGAGTAGTTATATACACACATGTATATTATAGTT [CACACA_site6815]” it is 6.84.
For the sequence “TAATATATTAAAAATAGTACATAAGAAAAATAAGTA [XGTACX_site7957]”, the “gcPBM binding intensity (ln)” value was 7.11.
With “AAGGAAAACAATAGGTGTACCAAACGTCCTAGGAAC [XGTACX_site5732]”, the “gcPBM binding intensity (ln)” value came out at 6.7.
The result for “ATTATGCACCAACACACACACACACCCCTAAAAAAT [CACACA_site2568]” reads 10.8; that for “TTTTTTTTTGGGTGTACACATGAATATATATTTTTT [CACACA_site5254]”, 7.83.
The figure for “TATTAAATTATATAGACACACATTATGTATATATAT [CACACA_site345]” is 7.49; for “TTATCATATCATGGAAGTACAAATAAAATATATAAC [XGTACX_site1608]” it is 7.24; for ATTATCAATATGAAGGTGCATTTAAATAATATTTAC it is 10.7.
The result for “TTGCATTAATTTATGTGTACATATAAATTTTTATTT [XGTACX_site3060]” reads 7.41.
Take TTATAAAAGACAAAAGTGCATATATACATATGTATA: the “gcPBM binding intensity (ln)” value was 8.27.
As for “TATTTTATATAAAGGTGTACTTATACAAAAATATAT [XGTACX_site7435]”, the “gcPBM binding intensity (ln)” value was 7.22.
On to “AAAAAAAAAAAAAAAAAAATATATTATATATATATA [XGTACX_negctrl_site467]”, for which the “gcPBM binding intensity (ln)” value worked out at 9.19.
As to “AAAATATAATATAATGCACACATAAAAAAAAAAAAA [CACACA_site7989]”, the “gcPBM binding intensity (ln)” value was 7.19.
“ATATATATATATATTACACACTTTTTCTTTTTTTTT [CACACA_site2780]”: the “gcPBM binding intensity (ln)” value amounted to 9.47.
For “ATATATATTAATATTTGTACATAAAATTATTTCAAT [XGTACX_site5364]”, the “gcPBM binding intensity (ln)” value came to 7.14.
The result for “TTTTTCTAATTATGCACACATATCAAAATATTCAAT [CACACA_site2749]” reads 9.18; that for “TATATATATAAGTGCACACTGAACCAAGAAAATTAT [CACACA_site3008]”, 10.5.
The figure for “AATTCATTTTACCCATGTACACAATTATATTTTATA [XGTACX_site4127]” is 7.23; for “TTTAATATTATTATTTTACACACTTTTTTCCTTTTA [CACACA_site8780]” it is 6.64.
